The values below come from PubChem BioAssay.

The source made the active and inactive calls.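 How the source made its calls, unless noted: active means inhibition at or above 50% relative to wild type and mutant plate controls; inactive means inhibition below 50%.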

In general, inhibition refers to the change of the read-out against control, counted positive when it falls.

Experiment [1] can be described thus: inhibitors of TNFa-induced NFkB p65 translocation, primary screen, imaging, HUVEC, MLSMR starter and 10KST1 sets (AID 438;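 active means inhibition above 20% together with a positive visual image hit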;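 further: compound added about 3h40 before a 20 min TNFalpha stimulation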;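 on inhibition: signal is the nuclear over cytoplasmic p65 intensity ratio per well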). The following applies: HUVEC TNFa-induced p65 nuclear translocation; cell count: measured here: nuclei count (cytotoxicity indicator), at 2.08 µM; inhibition: at 2 µM, stronger effect = higher value, 0% TNFa-plus-vehicle, 100% no-TNFa wells.
Experiment [2] in a line: reduction of polyQ htt aggregates in cells – imaging, exon1htt(103Q)mCFP cells, high-content imaging, primary screen (AID 483;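 active means visual image review flags a hit and inhibition of aggregation exceeds 20%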;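 further: compound exposure lasted 3 days before fixation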;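 on nuclei count: percent of the per-plate median nuclei count of sample wells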). The note with it: exon1htt(103Q)mCFP cell line, aggregate imaging, at 2 µM; inhibition of aggregation: stronger effect = higher value; nuclei count: measured here: cell count, toxicity.
A short description of experiment [3]: endothelial E-selectin expression blockers – imaging, HUVEC, immunofluorescence, MLSMR starter and 10KST1 sets, primary screen (AID 487;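 active means visually confirmed hit in the image check and inhibition above 20%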;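 on inhibition: signal is fraction of cell area covered by stained E-selectin grains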;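 on nuclei count: 100% = median nuclei count of all wells on the same plate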). The note with it: HUVEC TNFalpha-induced E-selectin immunofluorescence imaging, at 2 µM; inhibition: stronger effect = higher value; nuclei count: measured here: cell number, toxicity.
Experiment [4] is described as follows: Primary imaging screen for DUSP6 inhibitors that restore phospho-Erk in transfected HeLa cells, chemical complementation (AID 609;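 active means compounds giving at least 50% inhibition in the cell-based MKP-3 phosphatase rescue imaging test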;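 on inhibition: phospho-Erk level distribution per well compared with pooled transfected vehicle control wells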). The note with it: HeLa MKP-3 transfected, phospho-Erk imaging KS statistic, at 10 µM, cells stimulated with TPA for 15 min.
The target in experiment [5] is Dual specificity protein phosphatase 6 (Homo sapiens) (UniProt Q16828). Described as above. The note with it: HeLa MKP-3 transfected, phospho-Erk imaging KS statistic; at 10 µM; stronger effect = higher value; cells stimulated with TPA for 15 min.
The target of experiment [6] is Voltage-gated potassium channel subunit beta-2 (Rattus norvegicus) (UniProt P62483). Kind of experiment: inhibitors of rat Kvbeta2 reductase activity – biochemical, NADPH fluorescence, primary screen (AID 622;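 active means fluorescence slope higher than the sample average by over 3 SD, cut at about -0.22 in these data, passing the limit was not always enough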;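 further: slope of raw intensity against log time taken from 70 to 1610 s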). The following applies: recombinant KvBeta, 4-cyanobenzaldehyde reduction, at 10 µM, stronger effect = higher value.
Experiment [7] shares this target. Kind of experiment: enhancers of rat Kvbeta2 NADPH turnover – biochemical, NADPH fluorescence, primary screen (AID 623;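 active means NADPH fluorescence slope more negative than the mean of all samples by about 3 SD, 99.7% confidence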;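 further: fluorescence intensity change per second fitted from 20 to 320 s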). The note with it: Recombinant KvBeta, NADPH fluorescence decrease slope, 10 min; at 10 µM; stronger effect = lower value.
Experiment [8] addresses Alpha-2C adrenergic receptor (Homo sapiens) (UniProt P18825). Kind of experiment: compounds altering alpha2C-coupled GIRK flux – cell-based, HEK293 alpha2C/GIRK1/2, thallium flux, primary screen (AID 624;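 active means fluorescence slope after compound addition differing from the mean of all screened samples at 99.7% confidence, in either direction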;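 further: slope of fluorescence ratio to pre-addition baseline per second over 15 to 24 s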). The note with it: thallium flux BTC fluorescence, at 10 µM, actives lie on both sides.
The nature of experiment [9]: inhibitors of larval lipid processing in zebrafish, primary screen, whole organism, PED6 fluorescence, gall bladder and intestine (AID 686;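 active means a full or partial loss of lipid-probe fluorescence in the fish gall bladder, intestine or both, judged by eye; inactive means no fluorescence loss, or compound toxic to the fish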;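 further: larvae 5 to 7 days old with five fish per well; signal comes from phospholipase A2 cleavage of quenched PED6 carried via bile; overnight exposure to compound and PED6 before scoring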). The following applies: Zebrafish larvae PED6 lipid processing, fluorescence scoring; screened at 20 µM (by protocol).
A short description of experiment [10]: loss of swimming-algae plug formation – whole organism, Chlamydomonas reinhardtii, WT vs cilia-less mutant, absorbance, 96-well, primary screen (AID 463189).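 Further: 0% = wild type cc124 cells in DMSO and 100% = ciliumless bld1 mutant cells.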 The following applies: Chlamydomonas reinhardtii gravitaxis, OD600 absorbance, 2 days; at 10 µM; stronger effect = higher value.
Experiment [11] in a line: blockers of RIG-like receptor reporter activation – cell-based, Sendai virus stimulus, luciferase, 10K MLSCN set, TLR/RLR signaling modifier project, primary screen (AID 602276;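 active means inhibition at or above 50% at 10 µM; inactive means inhibition below 50%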;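 further: firefly luciferase from ISG56 promoter only with Renilla not read in this screen; 0% = Sendai virus plus DMSO and 100% = medium plus DMSO without virus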). The note with it: HEK293 RL24 IRF3 luciferase reporter, at 10 µM, stronger effect = higher value.
Experiment [12] in a line: TLR3 IRF3 reporter activation blockers – cell-based, poly I:C stimulus, luciferase, 10K MLSCN set, primary screen (AID 602277;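 active means inhibition of the reporter signal at or above 50%; inactive means inhibition below 50%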). The note with it: HEK293-TLR3 RL24 IRF3 luciferase reporter, at 10 µM, stronger effect = higher value.
[13] abbreviates: measured here: cell density z-score.
Setting [14] is: measured here: nuclear c-Myc green intensity z-score.
[15] abbreviates: measured here: nuclear pErk red intensity z-score, stronger effect = higher value.

Voltage-gated potassium channel subunit beta-2 (Rattus norvegicus), sequence (P62483 whole entry, looked up): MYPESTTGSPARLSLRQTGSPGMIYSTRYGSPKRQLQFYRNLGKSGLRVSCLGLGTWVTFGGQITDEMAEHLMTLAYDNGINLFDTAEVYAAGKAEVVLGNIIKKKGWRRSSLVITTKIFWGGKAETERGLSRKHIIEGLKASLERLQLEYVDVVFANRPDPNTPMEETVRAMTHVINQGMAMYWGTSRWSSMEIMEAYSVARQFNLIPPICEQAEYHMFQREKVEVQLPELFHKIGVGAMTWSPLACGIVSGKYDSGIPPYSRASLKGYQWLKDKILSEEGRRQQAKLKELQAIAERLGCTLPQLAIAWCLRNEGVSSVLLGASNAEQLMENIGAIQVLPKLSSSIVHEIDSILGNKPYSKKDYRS
Alpha-2C adrenergic receptor (Homo sapiens), sequence (P18825 whole entry, looked up): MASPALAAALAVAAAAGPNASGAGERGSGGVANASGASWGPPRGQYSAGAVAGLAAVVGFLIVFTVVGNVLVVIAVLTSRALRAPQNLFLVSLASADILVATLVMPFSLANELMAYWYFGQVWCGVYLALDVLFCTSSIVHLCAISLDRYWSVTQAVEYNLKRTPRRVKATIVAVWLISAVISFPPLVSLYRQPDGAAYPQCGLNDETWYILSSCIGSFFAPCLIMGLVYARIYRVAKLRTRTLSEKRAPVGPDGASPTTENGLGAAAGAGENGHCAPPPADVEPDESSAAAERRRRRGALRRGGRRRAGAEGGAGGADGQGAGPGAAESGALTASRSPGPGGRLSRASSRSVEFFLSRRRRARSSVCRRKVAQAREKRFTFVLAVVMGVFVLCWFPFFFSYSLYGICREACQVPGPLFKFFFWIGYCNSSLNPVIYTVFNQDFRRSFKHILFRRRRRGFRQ
Dual specificity protein phosphatase 6 (Homo sapiens), sequence (Q16828 whole entry, looked up): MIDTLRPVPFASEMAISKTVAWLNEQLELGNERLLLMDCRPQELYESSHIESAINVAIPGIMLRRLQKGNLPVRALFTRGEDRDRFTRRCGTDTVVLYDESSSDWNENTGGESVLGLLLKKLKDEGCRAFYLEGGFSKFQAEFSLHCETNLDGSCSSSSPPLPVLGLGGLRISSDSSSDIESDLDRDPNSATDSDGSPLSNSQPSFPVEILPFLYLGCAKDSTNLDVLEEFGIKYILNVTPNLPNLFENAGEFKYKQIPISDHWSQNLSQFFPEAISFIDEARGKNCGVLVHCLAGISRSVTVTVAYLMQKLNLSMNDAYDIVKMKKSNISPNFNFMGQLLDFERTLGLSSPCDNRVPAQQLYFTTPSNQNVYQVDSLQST

Turning to `CCOC(=O)C1CCN(c2nc3ccccc3nc2C(C#N)C(=O)OCCOC)CC1` (stereo not given), the cell count in experiment [1] worked out at 436. The inhibition in experiment [1] was -5.7% (inactive); in experiment [3] it was -67.9% (inactive); in [5], -11.5% (inactive); in experiment [10], -22.9% (inactive); in experiment [11], 13.3% (inactive); in experiment [12], 3.22% (inactive). In [2], the inhibition of aggregation was 12.8% (inactive). For the same compound, the nuclei count came to 81% in experiment [2] and 120% in [3]. Further, the z-score in experiment [4] (setting [13]) was 0.586; in experiment [4] (setting [14]), 0.396; in experiment [4] (setting [15]), 0.0352. For the same compound, the fluorescence slope in experiment [6] was -0.529 (inactive). Also, in experiment [7], the NADPH fluorescence slope is 2.1e-06 (inactive). The slope in [8] is 0.00561 (inactive). Besides, in experiment [9], the result was inactive.

Turning to `CCCCn1cnc2c(c1=O)c1nc3ccccc3nc1n2Cc1ccc2c(c1)OCO2`, the cell count in [1] came out at 588. Besides, the inhibition in [1] was -2% (inactive); in experiment [3], -78% (inactive); in [5], -4.7% (inactive); in experiment [10], 10.8% (inactive); in experiment [11], 7.61% (inactive); in experiment [12] it was 1.84% (inactive). Besides, the inhibition of aggregation in experiment [2] was -18.6% (inactive). The figures for the nuclei count in [2] and in experiment [3] were 101% and 129%, respectively. Further, the z-score is 0.775 in experiment [4] (setting [13]), -1.04 in experiment [4] (setting [14]) and -0.0661 in experiment [4] (setting [15]). Besides, in experiment [6], the fluorescence slope is -0.159 (inactive). Further, in [7], the NADPH fluorescence slope was 1.1e-05 (inactive). For the same compound, the slope in [8] is 0.00729 (inactive). The call in [9] was inactive.

Turning to `COC(=O)CSc1nc2sc3c(c2c(=O)n1C1CCCCC1)CCN(C)C3`, the cell count in [1] stood at 390. The inhibition was -4.4% (inactive) in experiment [1]; -127% (inactive) in experiment [3]; -8.59% (inactive) in [5]; 14.6% (inactive) in experiment [10]; 15.7% (inactive) in experiment [11]; 38.9% (inactive) in experiment [12]. Moreover, the inhibition of aggregation in experiment [2] is -16% (inactive). Further, the nuclei count in experiment [2] came out at 102%; in experiment [3], 140%. Also, the figures for the z-score in [4] (setting [13]), in experiment [4] (setting [14]) and in experiment [4] (setting [15]) were -0.811, -0.963 and 1.03, respectively. The fluorescence slope in experiment [6] was -0.289 (inactive). The NADPH fluorescence slope in experiment [7] is 2e-05 (inactive). Also, in experiment [8], the slope is 0.00385 (inactive). For the same compound, the compound was classed as inactive in [9].

In the case of `C[C@]12CC[C@@H]3c4ccc(O)cc4CC[C@H]3[C@@H]1CC[C@@H]2OC(=O)CCC(=O)O`, in experiment [1], the cell count was found to be 543. For the same compound, the inhibition in [1] was 4.6% (inactive); in [3] it was -5.8% (inactive); in experiment [5], 5.79% (inactive); in experiment [10] it was -7.26% (inactive); in experiment [11] it was 15.4% (inactive); in experiment [12] it was 24% (inactive). Besides, the inhibition of aggregation in experiment [2] is -1.9% (inactive). In addition, the results for the nuclei count in experiment [2] and in [3] were 91.7% and 111%, respectively. Moreover, the z-score in experiment [4] (setting [13]) was -0.479; in [4] (setting [14]), -0.845; in experiment [4] (setting [15]), 2.04. Moreover, the fluorescence slope in [6] was -0.519 (inactive). Moreover, in experiment [7], the NADPH fluorescence slope was -3.4e-05 (inactive). Also, the slope in experiment [8] is 0.0043 (inactive). Besides, in [9], the result was inactive.

On to `CCCCN1C[C@H](O)[C@@H](O)[C@H](O)[C@H]1CO`, for which the cell count in experiment [1] came to 594. In addition, the inhibition in experiment [1] was -9.5% (inactive); in [3] it was -34.3% (inactive); in [5] it was 15.3% (inactive); in [10], 22.3% (inactive); in experiment [11], 14% (inactive); in experiment [12] it was 19.6% (inactive). In addition, the inhibition of aggregation in experiment [2] is -4.6% (inactive). In addition, the nuclei count in experiment [2] is 109%; in [3], 129%. Moreover, the z-score is 0.947 in experiment [4] (setting [13]), -0.313 in experiment [4] (setting [14]) and 0.0804 in experiment [4] (setting [15]). Moreover, the fluorescence slope in experiment [6] is -0.473 (inactive). In [7], the NADPH fluorescence slope was 1.5e-05 (inactive). Further, the slope in experiment [8] is 0.00474 (inactive). Also, the compound was called inactive in experiment [9].
